Cruzain Triton: blocks cruzain activity in presence of Triton detergent. P25779. purified cruzain, Z-FR-AMC fluorescence, 0.01% Triton. AID 1478. 200,000 compounds, 0.43% hits. Potency, µM, for the others: max response, negative = inhibition, most hits filed as inhibitors;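 further: plate controls were neutral wells for no effect and buffer without enzyme for full effect; nearly all actives have a fitted effect of over 40% in size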
Target sequence (P25779 123-467 limits assumed): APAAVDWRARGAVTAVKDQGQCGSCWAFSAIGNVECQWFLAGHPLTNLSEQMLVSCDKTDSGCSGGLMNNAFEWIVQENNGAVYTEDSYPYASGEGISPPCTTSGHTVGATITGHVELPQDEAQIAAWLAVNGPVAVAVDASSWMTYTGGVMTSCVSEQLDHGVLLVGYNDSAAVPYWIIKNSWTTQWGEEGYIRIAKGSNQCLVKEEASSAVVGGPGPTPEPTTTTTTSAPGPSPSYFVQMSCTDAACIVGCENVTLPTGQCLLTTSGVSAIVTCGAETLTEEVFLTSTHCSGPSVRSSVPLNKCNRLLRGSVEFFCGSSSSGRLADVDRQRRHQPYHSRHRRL
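Detergent-containing arm of a paired screen for aggregation-based inhibition: 0.01% Triton X-100 present. Cruzain at 1.5 nM cleaved 2 uM Z-FR-AMC at pH 5.5 with 5 mM DTT; AMC fluorescence gain over 60 s measured activity.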
Cruzain inh noDet: inhibitors of Trypanosoma cruzi cruzain without detergent; Potency, µM, for inactives: max response, negative = inhibition, most hits filed as inhibitors; 200,000 compounds, 2.3% hits; P25779; purified cruzain, Z-FR-AMC fluorescence, no detergent;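 further: plate controls were enzyme without inhibitor for no effect and buffer without enzyme for full effect; nearly all actives have a fitted effect of over 40% in size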
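Detergent-free condition (0.00005% Triton X-100) in acetate buffer pH 5.5 with DTT. 1.5 nM enzyme and compound were pre-mixed 15 min, then 2 uM Z-FR-AMC substrate added; reaction progress from fluorescence change between first and third reads (60 s).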
Giardia FBPA inh: blocks Giardia fructose-bisphosphate aldolase activity. A8B2U2. purified Giardia FBPA. Potency, µM (series often up to 59.6 µM), without a hit: top-dose activity, negative = inhibition, hits mostly inhibitors. 290,000 compounds, 0.71% hits; further: nearly all actives have a fitted effect of over 55% in size
Target sequence (A8B2U2 whole entry, looked up): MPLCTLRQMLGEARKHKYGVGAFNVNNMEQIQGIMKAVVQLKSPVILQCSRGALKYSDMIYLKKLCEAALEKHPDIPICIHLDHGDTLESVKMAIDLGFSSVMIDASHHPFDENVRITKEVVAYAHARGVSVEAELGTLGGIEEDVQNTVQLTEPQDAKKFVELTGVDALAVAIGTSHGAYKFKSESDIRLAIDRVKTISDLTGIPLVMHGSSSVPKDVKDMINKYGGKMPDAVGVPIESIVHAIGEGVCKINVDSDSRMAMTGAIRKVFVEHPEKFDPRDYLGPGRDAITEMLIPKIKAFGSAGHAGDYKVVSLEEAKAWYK
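40 nM FBPA preincubated 10 min at RT with compound (up to 57.5 uM final), then substrate plus GAPDH/TPI/NAD/arsenate coupling and diaphorase/resazurin added. Fluorescence read after 20 min at RT, 525/598 nm.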
Numbers without * were called inactive; ? = inconclusive; / = not tested or not shown; [ ] = dose if it differs, or a comment. The sample as a whole holds a higher share of hits than the screen did. The call rests on the fitted dose curve; in most records, active means well fitted curve in the direction sought with a large enough effect; inconclusive means small, poorly fitted or top-dose-only effect, or another doubt; inactive means no such curve, though single readings can be large; an effect the other way counts as inactive or inconclusive. Unless noted, on the % scale 0 is the no-effect control and ±100 the full control effect; potency means the concentration at half of the fitted maximal effect.

SMILES | Cruzain Triton | Cruzain inh noDet | Giardia FBPA inh
N#CC1=C(N)C(C#N)(C#N)C(c2cccnc2)C2CC(c3ccccc3)CC=C12 (stereo not given) | -7% | ? | -18%
Cc1ccc(NC(=O)CN2CCC(NC(=O)C3CCCCC3)CC2)c(Br)c1 | -2% | -13% | 4%
Oc1cc2c(cc1O)[C@H]1c3ccc(O)c(O)c3OC[C@@]1(O)C2 | 0% | -2% | ?
Cc1cccc(Cc2cnc(NC(=O)CN3C(=O)/C(=C/c4ccccc4)SC3=S)s2)c1 | -5% | ? | 1%
N#Cc1nc(Cc2cccc3ccccc23)oc1N1CCOCC1 | -3% | 8% | 2%
CCCCn1c(=O)[nH]c(=O)c2c1nc(Cn1ncc(Cl)c(Cl)c1=O)n2CCC | / | / | 1%
CC(C)(C)c1ccc(C(=O)NNc2ncnc3c2cnn3-c2ccc(Cl)cc2)cc1 | 1% | -1% | /
O=C(Nc1ccc(F)cc1)C1CCN(c2nc3ccccc3n3cccc23)CC1 | -6% | 10% | /
O=S(=O)(c1ccc(Br)cc1)N1CCn2c(nc3ccccc32)C1 | -3% | 5µM* | -1%
CCOc1ccc(C(=O)Nc2cc(-c3cn4cccnc4n3)ccc2C)cc1OCC | 0% | 6% | /
CCN(CC)CCCNC(=O)c1nn(C)c2c1CSc1ccccc1-2 | -2% | -14% | /
CC(C)C[C@@H]1NC(=O)[C@H](C(C)C)NC(=O)c2cc([N+](=O)[O-])cc(I)c2NCC[C@@H](C(N)=O)NC1=O | 14µM* | 5% | -10%
CCOC(=O)c1c(-c2ccc(C)cc2)csc1NC(=O)c1cc(-c2ccc(OC)cc2)on1 | 0% | -10% | /
Cc1ccc(Nc2c3c(nc4nncn24)CCC3)cc1C | 1% | 4% | /
Cc1ccccc1-c1cncnc1NCc1cccs1 | 1% | -9% | ?
c1ccc(SCc2nc(-c3ccncc3)n[nH]2)nc1 | / | / | -4%
Cc1cc(C(=O)N/N=C/c2ccc(O)c(O)c2O)c(C)n1-c1ccccc1 | / | / | 16µM*
Cc1cc(/C=C2\SC(=S)NC2=O)c(C)n1-c1cccc(O)c1 | / | / | 10%
CCOc1ccc(NC(=O)C2CC(=O)NC(=Nc3ccc(Cl)c(Cl)c3)S2)cc1 (stereo not given) | ? | 10µM* | /
O=C(Nc1nnc(C2CCCCC2)s1)c1ccc(Br)s1 | -2% | 25µM* | 0%
COC1=C2C[C@@H](C)C[C@H](OC)[C@H](O)[C@@H](C)/C=C(\C)[C@H](OC(N)=O)[C@@H](OC)/C=C\C=C(/C)C(=O)NC(=CC1=O)C2=O | / | / | 3.5µM*
COc1ccc(/C=C2\CCCC3C2=NC(=S)NC3c2ccc(OC)cc2)cc1 (stereo not given) | -5% | 25µM* | 2%
Cc1cn2c(=O)cc(COc3ccc(NC(=O)COc4ccccc4)cc3)nc2s1 | 0% | -13% | /
CCn1c2ccccc2c2cc(/C=N/NC(=O)c3ccccc3)ccc21 | ? | 32µM* | -1%
O=C(O)c1cc(Cl)cc(Cc2cc(Cl)cc(C(=O)O)c2O)c1O | -2% | -6% | /
SMILES | Cruzain Triton | Cruzain inh noDet | Giardia FBPA inh
O=C(Nc1nnc(C2CC2)o1)c1ccc(S(=O)(=O)N2CCCc3ccccc32)cc1 | -5% | 23% | ?
Cc1cc(C)nc(SCC(=O)c2ccc(C)c(C)c2)n1 | / | / | 1%
Cc1ccccc1NC(=O)CSc1nccn1C | 0% | 10% | /
CC1(C)CC(=O)C(C(c2cccc(O)c2O)C2C(=O)CC(C)(C)CC2=O)C(=O)C1 | 3% | -7% | /
O=S(=O)(c1ccc2[nH]c3c(c2c1)CCCCC3)N1CCN(c2ccccc2)CC1 | -3% | 25µM* | /
Cc1ccc(S(=O)(=O)Nc2ccc3c(c2)c(C(=O)OC(C)C)c(C)n3S(=O)(=O)c2ccc(C)cc2)cc1 | -3% | 5µM* | /
COc1ccc(N(Cc2ccccc2)S(=O)(=O)c2cccc(C(=O)NC3=NCCS3)c2)cc1 | 4% | 25µM* | 13%
O=C(CSc1nc2ccccc2s1)c1sc2sc3ccccc3[n+]2c1O | -20% | 2% | /
Cc1nc2ccccc2n1CCc1nc2c3ccccc3nc(SCc3ccc(C#N)cc3)n2n1 | 4% | -5% | /
CC1=C(C(=O)Nc2ccccc2)C(c2cc(Br)ccc2F)n2ncc(C(=O)Nc3ccccc3)c2N1 (stereo not given) | -4% | 20µM* | /
O=C(N/N=C/c1ccc2c(c1)OCO2)C1COc2ccccc2O1 (stereo not given) | -4% | -10% | /
CC(=O)Nc1nnc(C2=COCCO2)o1 | / | / | -20%
CC[C@H](C)[C@H](NC(=O)[C@H](Cc1ccc(O)cc1)NC(=O)[C@H](CCCNC(=N)N)NC(=O)[C@H](CCCNC(=N)N)NC(=O)[C@H](CC(C)C)NC(=O)[C@H](CCC(N)=O)NC(=O)[C@@H](NC(=O)[C@H](CCC(=O)O)NC(=O)[C@H](Cc1ccc(O)cc1)NC(=O)[C@H](CCC(N)=O)NC(=O)[C@H](C)NC(=O)[C@H](CCCNC(=N)N)NC(=O)[C@H](CCC(N)=O)NC(=O)[C@H](CCC(=O)O)NC(=O)[C@H](Cc1cnc[nH]1)NC(=O)[C@@H](NC(=O)[C@H](C)NC(=O)[C@H](Cc1ccc(O)cc1)NC(=O)[C@H](CC(=O)O)NC(=O)CNC(=O)[C@@H]1CCCN1C(=O)[C@H](Cc1ccc(O)cc1)NC(=O)[C@H](CCSC)NC(=O)[C@@H]1CCCN1C(=O)[C@H](CCC(=O)O)NC(=O)[C@H](CC(C)C)NC(=O)[C@@H]1CCCN1C(=O)[C@H](C)N)[C@@H](C)O)[C@@H](C)O)C(=O)N[C@@H](CC(N)=O)C(=O)N[C@H](C(=O)N[C@@H](CC(C)C)C(=O)N[C@H](C(=O)N[C@@H](CCCNC(=N)N)C(=O)N1CCC[C@H]1C(=O)N[C@@H](CCCNC(=N)N)C(=O)N[C@@H](Cc1ccc(O)cc1)C(N)=O)[C@@H](C)O)[C@@H](C)O | / | / | -1%
Cc1ccnc(N/C=C(\C#N)c2nc(-c3cccc(Br)c3)cs2)c1 | ? | 25µM* | -16%
O=C1/C(=C/c2cccs2)SC(=S)N1c1ccccc1 | -1% | ? | 10%
COc1ccc2c(c1OC)C(Cc1ccccc1)N1CCc3cc4c(cc3C1C2)OCO4 (stereo not given) | -3% | 17% | ?
C=C(C)CN=C1SC(C(=O)Nc2sc3c(c2C(=O)OC)CCC3)C(N)=C1C(N)=O (stereo not given) | -5% | -18% | -9%
Nc1cc(S(N)(=O)=O)ccc1SSc1ccc(S(N)(=O)=O)cc1N | 2% | -24% | /
Oc1ccc(N=Cc2ccc(-c3cccs3)s2)cc1 | 2% | 3% | 3.5µM*
COc1ccc(C2CC(=O)N3CN(Cc4ccco4)CSC3=C2C#N)cc1 (stereo not given) | 0% | -9% | ?
Cc1ccc2ncnc(NCCCN3CCOCC3)c2c1 | -1% | 8% | 2%
CC(C)CCNS(=O)(=O)c1ccc(-c2ccc(S(=O)(=O)NCCC(C)C)cc2)cc1 | -1% | 10µM* | 2%
COc1ccc(Cl)cc1NC(=O)Cn1nnc2sc3c(c2c1=O)CCC(C(C)(C)C)C3 (stereo not given) | 0% | 6% | /
Cc1ccc(C)c(SCC(=O)OCC(=O)Nc2ncc(C(F)(F)F)cc2Cl)c1 | ? | 15% | -5%
C=CCc1ccccc1OCc1nc2ccc(C)cc2[nH]1 | -8% | 9% | /
SMILES | Cruzain Triton | Cruzain inh noDet | Giardia FBPA inh
COc1cccc(-c2cc(C(=O)Nc3nc4ccccc4s3)c3ccccc3n2)c1 | -1% | 13µM* | 1%
CCCCN(CC)Cc1ccc(CNC(=S)Nc2ccc(C)cc2Cl)o1 | / | / | -19%
Cc1ccccc1NC(=O)CN(c1ccc(Cl)cc1Cl)S(=O)(=O)c1ccccc1 | -5% | 5% | /
COc1ccc(C(=O)Nc2ccccc2)cc1[N+](=O)[O-] | -5% | -3% | /
COc1ccc(Nc2nc(-c3cc4cccc(OC)c4oc3=O)cs2)cc1 | 0% | ? | 0%
O=C(Nc1ccc(Cc2ccncc2)cc1)c1cc(F)c(F)cc1Cl | / | / | 2%
COc1ccccc1Nc1sc(C(=O)c2ccc(F)cc2)c(N)c1S(=O)(=O)c1ccc(C)cc1 | -2% | 7.9µM* | /
COc1cc(/C=C(\C#N)c2nc3ccccc3[nH]2)c([N+](=O)[O-])cc1OCc1ccccc1 | -5% | 32µM* | -14%
COc1ccc2[nH]c(=O)c(CN(Cc3cccs3)C(=S)Nc3cccc(C)c3)cc2c1 | -3% | ? | 2%
Cc1ccccc1Nc1nc(CSc2nnnn2-c2ccccc2)cs1 | 1% | 20µM* | -18%
O=C(NCCc1ccc([N+](=O)[O-])cc1)c1ccccc1 | / | / | 1%

Bioassay records from PubChem.
